The list is not random: actives were taken first. Their share in the collection is about 1.9%.
CXXC DNA block – inhibitors of human MLL CXXC domain-DNA interaction | Q03164 | MLL-CXXC / FITC-HOXA9 DNA fluorescence polarization | Potency, µM (highest dose often 115 µM), most hits filed as inhibitors | 290,000 compounds, 0.037% hits; active = well fitted inhibition curve with a large enough effect in the polarisation, with a control signal flat, not every such curve was filed as active; inconclusive = small, poorly fitted or top-dose-only effect, or effect the other way, or a change in a side signal; inactive = no such curve, though single readings can be large or run the other way; the % refers to the polarisation
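Fluorescence polarization: 7 uM MLL-CXXC (stock) preincubated 5 min with compounds, then 50 nM fluorescein-HOX-A9 DNA (stock) added; 30 min ambient. Buffer 50 mM Tris-HCl pH 7.5, 50 mM NaCl, 1 mM DTT, 0.05% BSA.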
Menin-MLL FL inh – menin-MLL binding inhibition, fluorescein peptide; Fluorescence polarization, fluorescein-MLL peptide displacement from menin; 290,000 tested, under 10 active; FP activity change, % at 61.4 µM; AID 1766; active = well fitted curve in the direction sought with a large enough effect in the polarisation, not every such curve was filed as active; inconclusive = small, poorly fitted or top-dose-only effect, or effect the other way, or a change in a side signal; inactive = no such curve, though single readings can be large or run the other way; the % refers to the polarisation
PINK1 modulator – modulators of PINK1 expression | PINK1 immunofluorescence, high-content cytometry, 24 h | Potency, µM (doses to about 76.6 µM), most hits filed as activators | AID 624263 | 410,000 compounds, 0.2% hits; active = well fitted activation curve with a large enough effect; inconclusive = small, poorly fitted or top-dose-only effect; cell line not stated here; note: nearly all actives have a fitted effect of over 65% in size
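Stable cell line, 250 cells/well, 12 h attachment; compounds pinned at 5 concentrations, 24 h; CCCP control. Fixed with nuclear dye, primary antibodies 12 h at 10 degrees C, secondary plus cell stain; laser-scanning cytometer read.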
Epigenetic derep – regulators of epigenetic silencing causing reporter derepression in mouse cells; murine LDR cells, GFP reporter derepression, 30 h; 280,000 compounds, 0.2% hits; Potency, µM (top dose mostly 53.9 µM), most hits filed as activators; note: nearly all actives have a fitted effect of over 60% in size
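Murine LDR cells bearing a silenced CMV-driven GFP reporter were exposed to compound for 30 h at 37 C. After PBS washes, GFP-positive cells (20-120 um objects) counted by laser-scanning microplate cytometry.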
Menin-MLL TR inh – menin-MLL binding inhibition, Texas Red mutant peptide; AID 1768; 270,000 compounds, 0.23% hits; Potency, µM (doses to about 61.6 µM), usual class: inhibitors; Menin + Texas Red MLL mutant peptide, fluorescence polarization; O00255; active = well fitted inhibition curve with a large enough effect in the polarisation, with a control signal flat, not every such curve was filed as active; inconclusive = small, poorly fitted or top-dose-only effect, or effect the other way, or a change in a side signal; inactive = no such curve, though single readings can be large or run the other way; the % refers to the polarisation
ClpP mod – qHTS Assay for Activators of ClpP | ATP-dependent Clp protease proteolytic subunit (Bacillus subtilis (strain 168)), P80244 | purified B. subtilis ClpP, FRET peptide cleavage, 20 min | Potency, µM (series often up to 57.5 µM) | 340,000 compounds, 1.9% hits; active = well fitted falling curve with a large enough effect; inconclusive = small, poorly fitted or top-dose-only effect; inactive = no such curve, though single readings can be large or run the other way; note: the source files actives as falling curves though it sought activators and does not explain the sign; nearly all actives have a fitted effect of over 65% in size
Target sequence (P80244 whole entry, looked up): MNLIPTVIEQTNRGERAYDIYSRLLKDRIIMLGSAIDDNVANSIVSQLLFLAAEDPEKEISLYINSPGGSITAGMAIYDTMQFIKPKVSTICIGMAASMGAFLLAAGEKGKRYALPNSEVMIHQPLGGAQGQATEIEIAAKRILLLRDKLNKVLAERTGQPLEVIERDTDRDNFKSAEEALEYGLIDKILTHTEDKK
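Buffer: 100 mM Tris/HCl pH8, 100 mM KCl, 0.05% low protease BSA, 2.5% glycerol, 0.01% Tween-20. ClpP 10 microg/mL final; 20 min RT; delta FRET normalized to ADEP and DMSO controls.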
ClpP validation – inhibits B. subtilis ClpP protease, hit validation. Potency, µM (titrated, usually from 57.5 µM), actives largely listed as inhibitors. shares compounds with ClpP mod. 470 compounds, 40% hits. AID 743245. purified B. subtilis ClpP, FRET-FV substrate cleavage, 20 min; note: nearly all actives have a fitted effect of over 70% in size
Large screens that a line does not name were inactive (follow-up assays come after a bar, where shown). Unless noted, calls come from the whole dose curve; as a rule, active = well fitted curve in the direction sought with a large enough effect; inconclusive = small, poorly fitted or top-dose-only effect, or another doubt; inactive = no such curve, though single readings can be large; an effect the other way counts as inactive or inconclusive.

Cn1c(=O)c2c(-c3ccc(Cl)cc3)n(Cc3ccc(Cl)cc3)cc2n(C)c1=O	ClpP mod 10µM (no result: CXXC DNA block, Menin-MLL FL inh, Menin-MLL TR inh) | ClpP validation 39µM
O=C(CCc1nc2ccccc2c(=O)[nH]1)Nc1ccc(F)c([N+](=O)[O-])c1	Menin-MLL FL inh inconclusive, Menin-MLL TR inh inconclusive
CC1=C(c2ccc(C)c(C)c2)S(=O)(=O)N(Cc2ccc(C(=O)NCc3cccc(C)c3)cc2)C1=O	ClpP mod 10µM (no result: CXXC DNA block, Menin-MLL FL inh, Menin-MLL TR inh) | ClpP validation 15µM
CC(C)(C)c1ccc(C(=O)C[n+]2cccc(Br)c2)cc1	none (no result: CXXC DNA block, Menin-MLL FL inh, PINK1 modulator, Epigenetic derep, Menin-MLL TR inh)
Cc1c2c(nc3c(C(=O)NC4CCCC4)cnn13)CCCC2	ClpP mod 7.1µM | ClpP validation 22µM
COc1ccccc1NS(=O)(=O)c1ccc(C(=O)NCc2ccco2)cc1	none (no result: CXXC DNA block, Menin-MLL FL inh, Epigenetic derep, Menin-MLL TR inh)
CN1CCN(c2ccc(NC(=O)c3ccc([N+](=O)[O-])o3)cc2Cl)CC1	none (no result: Epigenetic derep, ClpP mod)
Cc1ccc(C)c2[nH]c(=O)c(CN(CCCN(C)C)C(=O)NCc3ccccc3)cc12	ClpP mod 3.5µM | ClpP validation inconclusive
CCCNC(=O)COc1nc2ccccc2nc1N1CCOCC1	none
CCc1ccc(NC(=O)c2c(Cl)nc(C)c(Cl)c2C)cc1	none | ClpP validation inactive
O=C(CN1CCN(Cc2ccccc2)CC1)NCCc1ccccc1	ClpP mod 6.3µM (no result: Epigenetic derep) | ClpP validation inactive
COc1ccc2nc(NC(=O)c3ccc(-n4nc(C)cc4C)cc3)sc2c1	none | ClpP validation 27µM
O=C(Cc1cccs1)Nc1cccc(-c2nnc(-c3ccco3)o2)c1	Menin-MLL TR inh inconclusive (no result: ClpP mod)
Cc1ccccc1NC(=O)c1cc2sccc2n1Cc1ccc(F)cc1	none (no result: CXXC DNA block, Menin-MLL FL inh, Menin-MLL TR inh) | ClpP validation inconclusive
